Source: PubChem (several laboratories)
MazEF act: MazEF (E. coli) toxin RNase activation; P0AE70; FAM/BHQ RNA-DNA oligo cleavage fluorescence, 5 h; activation, % at 20 µM; 350,000 tested, 0.32% active; AID 504720; in the data active means activation above about 50%
Target sequence (P0AE70 whole entry, looked up): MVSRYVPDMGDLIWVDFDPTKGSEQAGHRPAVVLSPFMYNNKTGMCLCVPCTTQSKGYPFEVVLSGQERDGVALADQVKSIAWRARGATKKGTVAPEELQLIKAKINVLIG
PfHsp40 rescue: restores yeast growth despite PfHsp40 toxicity. 340,000 tested, 0.68% active. growth rescue, % at 12.5 µM. S. cerevisiae expressing PfHsp40, growth rescue, ATP luminescence; in the data active means growth rescue above about 28%, passing the limit was not always enough; inconclusive means no clear call, values can overlap the other calls;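 further: yeast W303a lacking pdr1 and pdr3 grown in galactose medium; growth measured after three days at 30 °C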
PriA SSB inh: K. pneumoniae PriA-SSBct interaction inhibition | AlphaScreen SSBct-PriA binding, biotinylated peptide | inhibition, % at 33 µM | 430,000 tested, 0.6% active | AID 1272365; in the data active means inhibition mostly above about 37%, no sharp cut-off; inactive means mostly below about 20%;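 further: plate controls were negative control peptide for no effect and reference peptide for full effect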
PrPC TRFRET: cell surface PrPC inhibition, primary TR-FRET screen | TR-FRET read-out | inhibition, % at 13.8 µM | 370,000 tested, 0.43% active | AID 720596; in the data active means inhibition above about 24%; further: 0% = median of the test wells and 100% = reference compound wells
PrP 5UTR inh: suppresses PrP 5' UTR mRNA reporter expression | inhibition, % (concentration not given with the values) | AID 488862 | cell-based PrP 5' UTR mRNA reporter, plate reader | 340,000 tested, 0.35% active; in the data active means inhibition above about 52%; further: 0 = median of the neutral control wells
PrP UTR cherry: prion 5' UTR mRNA inhibition, cherry-pick retest; shares compounds with PrP 5UTR inh; cell-based prion protein 5' UTR reporter, plate reader; inhibition, % at 2.5 µM; 1,100 tested, 48% active; in the data active means inhibition above about 54%; inconclusive means no clear call, values can overlap the other calls
* = called active by the depositor; ? = inconclusive; . = not tested or not shown. Shown are actives, neighbours in structure and some others; about 1.8% of the full set was active somewhere.

SMILES | MazEF act | PfHsp40 rescue | PriA SSB inh | PrPC TRFRET | PrP 5UTR inh | PrP UTR cherry
CN(C)c1ccc(NC(=O)CSc2nnc(-c3cccs3)n2Cc2ccco2)cc1 | -3 | -2 | 48 | -4 | -9 | .
Cc1cccc(CSC(=N)N)c1 | 4 | 1 | -8 | 0 | 52* | 3
O=C(Nc1ccc([N+](=O)[O-])cc1)C(=O)Nc1cccc(C(=O)O)c1 | -3 | -1 | -2 | -45 | 88* | 92*
CCOC(=O)c1ccc(NC(=O)COc2ccccc2CNCCO)cc1 | 1 | -1 | 7 | -8 | 74* | 2
CC(C)(C)OC(=O)N1CCC(c2cc(=O)n3[nH]c(-c4ccc(Cl)cc4)cc3n2)CC1 | 8 | 0 | -13 | 4 | -40 | .
Cc1ccc(S(=O)(=O)N2CCC(=O)CC2c2ccccc2)cc1 (centres undefined) | 7 | -1 | -12 | -7 | 56* | -39
CCCN1CCc2c(sc(NC(=O)c3ccc(S(=O)(=O)N(C)c4ccccc4)cc3)c2C(N)=O)C1 | -433 | 1 | -23 | . | -19 | .
NNC(=S)NC1CCCCC1 | 8 | 1 | -9 | 6 | 80* | -18
CC(C)(C)[C@H]1COC(=O)CCCC/C=C\C[C@H](CC(=O)NCCO)C(=O)N1 | 6 | 0 | -12 | 2 | 58* | ?
O=C(O)CCCC(=O)OCCCCc1cccs1 | 3 | 0 | -5 | 8 | -18 | .
COC(=O)c1ccc(CCc2cc(O)c(Br)cc2O)cc1 | -27 | 0 | -2 | -11 | 87* | -29
Cc1csc(NC(=O)CCc2c(C)nc3cc(-c4ccc(Cl)cc4)nn3c2C)n1 | 6 | 5 | -19 | -1 | 50* | 59*
CCOc1ccc(S(=O)(=O)n2cc(-c3ccc(F)cc3)c(N)n2)cc1 | 2 | 2 | -3 | 4 | -18 | .
COc1ccc(C)cc1S(=O)(=O)N(CC(=O)O)c1ccc(C)cc1 | 5 | 14 | -2 | 2 | 3 | .
Cc1c(N(C)CS(=O)(=O)O)c(=O)n(-c2ccccc2)n1C | 7 | -1 | -9 | -2 | 58* | -26
Cc1ccc(C2(c3ccccc3)NC(=O)N(CC(=O)NCc3ccccc3)C2=O)cc1C (centres undefined) | -1 | 0 | -4 | 16 | 80* | -4
Cc1ccc(S(=O)(=O)N(C)c2c(C)ccc(S(=O)(=O)NC(C)(C)C)c2C)cc1 | 6 | 0 | -2 | -1 | 82* | -39
CCN(CC)S(=O)(=O)c1ccc(OC)nc1 | 3 | 1 | -11 | 6 | . | .
COc1cc(C(=O)N2CCN(c3cccc(C)c3C)CC2)cc(OC)c1OC | 3 | 0 | 3 | 20 | 60* | 74*
C=CCCC1(CC(C)C)C(=O)NC(=S)NC1=O | 9 | -1 | 0 | -6 | 91* | -3
Cc1nc(C)c(C(=O)OCC(=O)NCc2ccccc2)s1 | 10 | -2 | 4 | 1 | -1 | .
N#CC1=C2N=C(N)c3ccccc3N2C2=C(C(=O)CCC2)C1c1cccc(Cl)c1 (centres undefined) | -5 | 1 | -3 | -5 | 70* | 3
Cc1cc(CN(C)C(=O)c2cc(COc3ccc4ncccc4c3)on2)on1 | 0 | 1 | -19 | 17 | -9 | .
CCOC(=O)c1ccc(CNC(=O)CCC(=O)O)cc1 | -4 | -1 | -8 | 1 | 67* | -2
Cc1cccc(S(=O)(=O)NCCOc2ccccc2)c1 | . | . | -20 | . | . | .
SMILES | MazEF act | PfHsp40 rescue | PriA SSB inh | PrPC TRFRET | PrP 5UTR inh | PrP UTR cherry
Cc1ccccc1-c1nc(-c2ccccn2)no1 | -10 | -4 | -9 | 5 | 70* | ?
CC1CCC2(CC1)NC(=O)N(CC(=O)N1CCc3ccccc3C1)C2=O (centres undefined) | 0 | 1 | 3 | -2 | -43 | .
COc1cc(OC)c2c(c1)C(=O)OC2OC (centres undefined) | -3 | 0 | -1 | 4 | -15 | .
ClCCCc1cn(C[C@H]2CC[C@@H]([C@@H]3CC[C@H](Cn4cc(CCCCl)nn4)O3)O2)nn1 | 7 | -2 | -19 | -2 | 68* | -13
CC(C)(C)NC(=O)C(c1cccs1)N(CC1CCCO1)C(=O)c1ccc(-c2ccccc2)[nH]1 (centres undefined) | -7 | 1 | 35 | 0 | -18 | .
COc1cc2c3c(c1)C(C)=CC(C)(C)N3C(=O)C2=O | 4 | 1 | 9 | -19 | 79* | -2
COC(=O)[C@@H](NC(=O)NCc1ccc(F)cc1)C(C)C | 2 | 1 | -2 | 4 | -32 | .
CCOC(=O)C1=NN(C(=O)c2ccc(OC)cc2)C(O)(c2ccc(Cl)cc2)C1 (centres undefined) | 1 | 1 | -1 | 3 | -27 | .
CCc1cccc2sc(N3CCN(C(=O)c4ccc(Cl)s4)CC3)nc12 | . | . | -11 | . | . | .
CSc1ncnc2c1ncn2CCCN(C)CCc1ccccn1 | 3 | . | . | -2 | . | .
CC(C)(C)CC(=O)Nc1nnc(C(F)(F)F)s1 | 9 | -1 | -6 | 7 | -20 | .
NC(=O)CC(NC(=O)c1ccc(Br)cc1)c1ccc(NCc2ccc(F)cc2)c([N+](=O)[O-])c1 (centres undefined) | 3 | 0 | -16 | 1 | -12 | .
Cc1cccc(-n2ncc3c(N(C)C4CCCCC4)ncnc32)c1 | 10 | 3 | -48 | 2 | 78* | 69*
Cc1nccn1CCCNCc1c(C(=O)N2CCCCCCC2)nc2ccc(Cl)cn12 | 1 | 0 | -1 | -9 | 84* | -13
O=C(NC1CCCCC1)c1csnn1 | 5 | 1 | -16 | -10 | 84* | -1
CCN1C=C(C(=O)c2ccccc2)C(=O)CC1 | -1 | -2 | -23 | 4 | 61* | 0
COc1cc(SC)ccc1C(=O)Nc1ccc(C)cc1C | 9 | -1 | -6 | 14 | -67 | .
CN(C(=O)Nc1ccc(F)cc1)[C@H]1C[C@H]2c3[nH]c4ccccc4c3CCN2C(=O)[C@H]1CO | 8 | . | . | -6 | . | .
CCC(C)(C)n1nnnc1C(c1cccs1)N1CCCCC1 (centres undefined) | 3 | -1 | -5 | -1 | 52* | -5
C=C1C(=O)[C@]23C[C@H]1CC[C@H]2[C@]1(C)[C@@H](OC(C)=O)CC[C@@](C)(C(=O)OC)[C@H]1C[C@@H]3OC(C)=O | . | . | . | 0 | . | .
O=C(/C=C/c1cccs1)Nc1ccc(Br)cn1 | -30 | 1 | -20 | -4 | 61* | 84*
CCC(=O)N1CCN(c2ccc(NC(=O)c3ccc([N+](=O)[O-])o3)cc2)CC1 | 0 | 0 | -2 | 11 | -10 | .
O=C(CCCOC(=O)c1cccnc1Cl)c1ccc(Br)cc1 | 3 | 1 | -10 | -3 | -39 | .
O=C(CSc1n[nH]c(-c2ccc(Br)cc2)n1)N1CCOCC1 | -23 | 1 | -12 | 10 | 3 | .
Cc1ccc(NC(=O)c2ccc(-c3nn(C)c(=O)c4ccccc34)cc2)cc1 | 6 | 3 | -24 | -3 | -20 | .
COC(=O)c1ccc(CCc2cc(O)ccc2O)cc1 | -8 | 2 | 4 | . | -33 | .
CS(=O)(=O)N(CC(=O)NCCSc1ccccn1)c1ccc(F)cc1 | -7 | 0 | -16 | 1 | 52* | 4
COc1ccc(OC)c(C2C3=C(COC3=O)Nc3cc4c(cc32)OCO4)c1 (centres undefined) | 7 | 8 | -3 | 13 | 58* | 90*
